A selection: hits, their analogues and other compounds. The true share with any hit is near 3.5%.
FBW7 activator = activators of human E3 ligase FBW7. AlphaScreen FBW7–phospho-cyclin E peptide binding, activator screen. normalized activity (activation), % at 26.1 µM. hit rate 0.13% among 650,000; in the data active = normalized activity above about 1.9%;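 also: purified mutant Fbw7 with reduced substrate affinity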
GPR151 activ = human GPR151 activation; hit rate 1% among 650,000; activation, % at 11.2 µM; PathHunter beta-arrestin GPR151 cells, luminescence; AID 1508602; in the data active = activation above about 4.9%
TEAD-YAP inh = TEAD-YAP interaction inhibition | HEK-TIYL cells, TEAD-Gal4/YAP UAS-luciferase luminescence | AID 1259422 | hit rate 1.4% among 640,000 | inhibition, % at 9.12 µM; in the data active = inhibition above about 32%
MITF primary = inhibitors of human MITF; O75030; AID 1259374; AlphaScreen MITF homodimerization, bead proximity signal; hit rate 0.91% among 650,000; inhibition, % at 2.6 µM; in the data active = inhibition above about 50%
Target sequence (O75030 whole entry, looked up): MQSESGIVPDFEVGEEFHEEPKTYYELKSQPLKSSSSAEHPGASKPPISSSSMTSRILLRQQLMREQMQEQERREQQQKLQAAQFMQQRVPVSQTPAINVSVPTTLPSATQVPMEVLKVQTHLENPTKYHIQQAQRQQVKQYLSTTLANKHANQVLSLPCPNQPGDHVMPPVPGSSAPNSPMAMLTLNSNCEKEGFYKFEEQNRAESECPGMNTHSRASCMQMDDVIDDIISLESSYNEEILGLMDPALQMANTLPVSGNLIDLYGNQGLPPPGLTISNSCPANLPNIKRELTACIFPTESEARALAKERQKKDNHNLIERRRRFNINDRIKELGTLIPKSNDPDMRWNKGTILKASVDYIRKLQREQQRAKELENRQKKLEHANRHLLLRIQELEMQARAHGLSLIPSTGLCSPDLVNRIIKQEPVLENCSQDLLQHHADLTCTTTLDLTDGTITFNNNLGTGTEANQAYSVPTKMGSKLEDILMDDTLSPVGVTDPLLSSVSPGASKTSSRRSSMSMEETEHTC
GPR151 confirm = human GPR151 activation, confirmation screen; 6,700 tested, under 10 active; shares compounds with GPR151 activ; activation, % at 11.2 µM; AID 1508609; GPR151 PathHunter beta-arrestin cells, luminescence, 90 min; % of EA-reagent control over plate median;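 active = mean percent activation across replicates above the confirmation screen cutoff of 4.91%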
GPR119 counter = activates human GPR119 in a GPR151 counter-screen | shares compounds with GPR151 activ | GPR119 PathHunter beta-arrestin cells, luminescence, 90 min; 0 = compound-well median, 100 = enzyme-acceptor control | activation, % at 11.2 µM | hit rate 0.3% among 6,700;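 active = mean percent activation in the counterscreen above 29.09%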;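 also: counterscreen on off-target GPR119 to flag nonselective hits from the GPR151 activator screen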
A number is an active result; – = inactive; · = no result given; ! = not active in a repeat.

SMILES	FBW7 activator	GPR151 activ	TEAD-YAP inh	MITF primary	GPR151 confirm	GPR119 counter
O=C(Oc1ccccc1[N+](=O)[O-])c1ccc(F)cc1	–	5.9	–	–	–	–
CCOC(=O)c1c(NC(=O)CSc2nnc(CNC(=O)c3cccc(F)c3)n2C)sc2c1CCCC2	–	–	–	–	·	·
O=C1CCSc2c1cccc2C(=O)NCc1ccc2c(c1)OCO2	–	5.6	–	–	–	–
Cc1ccc(S(=O)(=O)N(CC(=O)N2CCOCC2)CC(=O)N2CCOCC2)cc1	–	6.6	–	–	–	–
CC1=C(C(=O)N2CCC(CCC(=O)N(C)Cc3ccccc3)CC2)OCCO1	–	–	–	–	·	·
O=C(NCc1ccc2c(c1)OCO2)c1ccc(Br)s1	–	6.2	–	–	–	–
COCC(C)NC(=O)CN1C(=O)NC2(CCCCC2)C1=O (stereo unspecified)	–	–	–	–	·	·
COc1ccc(C2CC(=O)C3=C(C2)NC(C)=C(C(=O)OC2CCCCC2)C3c2cc3c(cc2Br)OCO3)cc1 (stereo unspecified)	–	–	–	–	·	·
C/C(N)=C(/C#N)C(=O)CSc1n[nH]c(N)n1	–	–	–	–	·	·
COc1ccc(-c2ccc3nc(OCc4ccncc4)oc3n2)cc1	–	–	–	–	·	·
O=C(CN1C(=O)COc2ccccc21)N(Cc1cccnc1)Cc1cccc(F)c1	–	–	–	–	·	·
Cc1ccc(NC(=O)c2sc3cc(C)ccc3c2Cl)cc1	–	–	–	–	·	·
COc1ccc(C(=O)NC(c2nnc3n2CCN(CC(C)C)CC3)C(C)C)cc1 (stereo unspecified)	–	–	–	–	·	·
O=C(N/N=C/c1cccc(Br)c1)C1CC(=O)N(c2ccccc2)C1 (stereo unspecified)	2.8	5.3	–	–	–	–
CC1CN(C2CCN(Cc3ccc(Br)cc3)CC2)CC(C)O1 (stereo unspecified)	–	–	–	–	·	·
COc1ccccc1CNS(=O)(=O)c1ccc(F)c(C(=O)Nc2cc(Cl)cc(Cl)c2)c1	–	–	–	–	·	·
CCCCC[C@H](O)/C=C/[C@H]1[C@H](O)CC(=O)[C@@H]1C/C=C\CCCC(=O)NCCO	·	–	·	–	·	·
O=C(CCN1c2ccccc2Sc2ccccc21)N1CCOCC1	–	5.8	–	–	–	–
COc1cccc(-c2ccc(OCCCc3ccccn3)nc2)c1	–	5.8	–	–	–	–
Cc1ccc(/C=C/C(=O)Nc2nn[nH]n2)o1	–	–	–	–	·	·
COc1cc(Nc2nc(SCc3ccc(F)cc3)nc3ccccc23)cc(OC)c1	–	5.0	–	–	–	–
O=C(c1cc(S(=O)(=O)N2CCCCC2)c[nH]1)N1CCCCCC1	–	–	–	–	·	·
O=C(c1cccs1)N1CCN(Cc2cccc(Cl)c2)CC1	–	–	–	–	·	·
Cc1ccc(/C(O)=C2/C(=O)C(=O)N(CCO)C2c2ccc(Br)cc2)cc1 (stereo unspecified)	–	–	–	–	·	·
COc1ccc(CCNS(=O)(=O)c2ccc3c(c2)OCCN3C)cc1OC	–	5.2	–	–	–	–
SMILES	FBW7 activator	GPR151 activ	TEAD-YAP inh	MITF primary	GPR151 confirm	GPR119 counter
COc1ccc(C2C(C(=O)OCCc3ccccc3)=C(C)NC3=C2C(=O)CC(c2ccccc2)C3)cc1 (stereo unspecified)	–	–	–	–	·	·
COc1ccc(NC(=O)C2CCC(Cn3c(=S)[nH]c4ccccc4c3=O)CC2)cc1 (stereo unspecified)	–	7.0	–	–	–	–
CCCN1C(=O)/C(=C/c2ccc(C)o2)SC1=S	–	–	–	–	·	·
C=CCc1cccc(/C=C/C(=O)c2c(O)cc(C)oc2=O)c1O	–	5.9	–	–	–	–
COC(=O)c1ccc(C)c(NS(=O)(=O)c2ccc(F)cc2)c1	–	–	–	–	·	·
CCOc1ccc(CCNC(=O)c2cn(-c3ccc(OC)cc3)c(=O)c3ccccc23)cc1	–	7.0	–	–	–	–
COc1ccc(S(=O)(=O)Nc2ccc(S(=O)(=O)N(C)Cc3ccccc3)cc2)cc1	–	–	–	–	·	·
COc1ccc(C2C(C(C)=O)=C(C)N=c3s/c(=C\c4cccnc4)c(=O)n32)c(OC)c1 (stereo unspecified)	–	7.1	–	–	–	–
O=C(/C=C/c1cccc(Cl)c1)Nc1ccncc1	–	24	–	–	–	–
CC(C)(C)c1nnc(Nc2cc(Cl)ccc2Cl)[nH]c1=O	–	5.7	–	–	–	–
CCOC(=O)N1CCN(S(=O)(=O)c2cc(C(=O)Nc3ccc(Oc4ccccc4)cc3)ccc2F)CC1	–	–	–	–	·	·
CN1CCC(N(C(=O)CCC(=O)O)C2CC2)CC1	–	8.8	–	–	–	–
Cc1ccc(-n2c(SCC#N)nc3c(sc(=S)n3-c3ccc(C)c(C)c3)c2=O)cc1	–	–	–	–	·	·
COCC1CCN(c2nc3nonc3nc2NCc2cccs2)CC1	–	–	–	–	·	·
CC(C)(C)NC(=O)NC(=O)COC(=O)Cn1cnc2ccccc2c1=O	–	6.8	–	–	–	–
COCCNc1nc2ccccn2c(=O)c1/C=C1\SC(=S)NC1=O	–	5.0!	–	–	–	–
COCCn1c(=S)[nH]c2cc(C(=O)Nc3ccc(F)cc3)ccc2c1=O	–	–	–	–	·	·
O=C(C1CCCN1S(=O)(=O)c1ccc(Cl)s1)N1CCN(c2nc3ccccc3s2)CC1 (stereo unspecified)	–	–	–	–	·	·
Cc1ccccc1OCC(=O)Nc1cccc(NC(=O)COc2ccccc2C)n1	–	–	–	–	·	·
COCCNCCCCOc1cc(C)ccc1C(C)(C)C	–	–	–	–	·	·
O=C(CCCn1c(=O)oc2ccccc21)NNC(=O)COc1ccc(F)cc1	–	5.7	–	–	–	–
O=C(Nc1cc(Cl)ccc1Cl)/C(=C/c1cccc([N+](=O)[O-])c1)NC(=O)C1CCCCC1	–	–	–	–	·	·
CCCCC[C@@H](O)/C=C/[C@H]1[C@H](O)CC(=O)[C@@H]1CCCCCCC(=O)O	·	7.2	·	–	–	–
O=C1OC(c2ccc(Cl)cc2Cl)=N/C1=C\c1cccc(Cl)c1Cl	–	8.0	–	–	–	–
CC(C)NS(=O)(=O)c1ccc(NC(=O)COc2ccc(Br)cc2)cc1	–	–	–	–	·	·
O=C(Cc1ccccc1)N/N=C/c1cc(O)c(Br)cc1Br	–	–	–	–	·	·
CCOc1ccccc1NC(=O)c1cc(S(=O)(=O)NCCc2ccccc2)ccc1F	–	5.0	–	–	–	–
Cc1ccc(C(=O)Nc2sc3c(c2C(=O)Nc2ccccc2Cl)CCCCC3)cc1	–	–	–	–	·	·
COc1ccccc1-n1c(C)cc(/C=C2/C(=N)N3C=C(C)SC3=NC2=O)c1C	–	–	–	–	·	·
